Experimental data from PubChem BioAssay (NCATS).
Several values for one entry are separate records, joined by “and”; a condition that tells them apart may be missing. Equal entries are not always repeated. Results filed as inconclusive are left out. A number with no mark means an inactive call. Calls come from the whole dose curve; as a rule, active = well fitted inhibition curve with a large enough effect; inconclusive = small, poorly fitted or top-dose-only effect; inactive = flat fitted curve, though single readings scatter.

Tested on: not listed separately
Assay: Drug repurposing screens with cells derived from glioblastoma tumor samples (AID 1345199); note: nearly all actives have a fitted effect of over 40% in size
Settings: GBM patient neurospheres viability, ATP luminescence, 48 h; at 46 µM (top of the series); tumour line A
Method in brief: (§1)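 Four patient lines of CD133+ GBM neurospheres were screened at several concentrations; hits were retested in those lines plus three slower-growing GBM lines, using 48-hour treatment and ATP-based viability.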
% is set by controls: 0 for no effect and ±100 for the full control effect.

Structure (SMILES)	activity, negative = cell killing
O=C(CS(=O)C(c1ccccc1)c1ccccc1)NO (configuration not stated)	-19.6%
CNc1ccc(C(=O)CC(O)CCC(C)C2OC(=O)CC(O)CC(=O)CC(O)CC(O)CC(O)CC(O)CC3(O)CC(O)C(C(=O)OC)C(CC(O[C@@H]4O[C@H](C)[C@@H](O)[C@H](N)[C@@H]4O)/C=C/C=C/C=C/C=C/C=C/C=C/C=C/C2C)O3)cc1 (some centres not stated)	-20.9%
C#CCN1CC(=O)N(COC(=O)C2C(C=C(C)C)C2(C)C)C1=O (configuration not stated)	-23.1%
CN[C@H]1C[C@@H](N)[C@H](O)[C@@H](O[C@@H]2O[C@H](CO)[C@H](O)[C@@H]3OC4(O[C@H]23)O[C@H](C(N)CO)[C@H](O)[C@H](O)[C@H]4O)[C@@H]1O (some centres not stated)	-23.6%
CCNC(C)Cc1cccc(C(F)(F)F)c1 (configuration not stated)	-19.5%
O=c1[nH]c(=O)n(Cl)c(=O)n1Cl	-8.9%

Same assay, conditions: GBM patient neurospheres viability, ATP luminescence, 48 h; at 46.1 µM (top of the series); tumour line C

Structure (SMILES)	activity, negative = cell killing
O=C(CS(=O)C(c1ccccc1)c1ccccc1)NO (configuration not stated)	-22%
C=CCN1CC[C@]23c4c5ccc(O)c4O[C@H]2[C@@H](O)C=C[C@H]3[C@H]1C5	-4.91%
N#CN	-5.37%
O=C1CCO1	-10.3%
CNc1ccc(C(=O)CC(O)CCC(C)C2OC(=O)CC(O)CC(=O)CC(O)CC(O)CC(O)CC(O)CC3(O)CC(O)C(C(=O)OC)C(CC(O[C@@H]4O[C@H](C)[C@@H](O)[C@H](N)[C@@H]4O)/C=C/C=C/C=C/C=C/C=C/C=C/C=C/C2C)O3)cc1 (some centres not stated)	-13.4%
CCCCCCCCOC(=O)c1ccccc1C(=O)OCCCCCCCC	-8.6%
N#CC1(N2CCCCC2)CCCCC1	-18%
CCC1(CC)C(=O)NC(=O)N(C)C1=O	-31.1%
CC(=O)O[C@H]1CC[C@H]2[C@@H]3CCC4=CC(=O)CCC4=C3C=C[C@]12C	-16.1%
C#CCN1CC(=O)N(COC(=O)C2C(C=C(C)C)C2(C)C)C1=O (configuration not stated)	-15.9%
C#CC(C)(O)CC (configuration not stated)	-2.82%
CN[C@H]1C[C@@H](N)[C@H](O)[C@@H](O[C@@H]2O[C@H](CO)[C@H](O)[C@@H]3OC4(O[C@H]23)O[C@H](C(N)CO)[C@H](O)[C@H](O)[C@H]4O)[C@@H]1O (some centres not stated)	9% and -3.99%
NCC(O)c1cccc(O)c1 (configuration not stated)	-10.7%
CC(=O)OC1CN2CCC1CC2 (configuration not stated)	-1.09%
S=C=S	-10.7%
[2H]C([2H])([2H])[C@H](N)Cc1ccccc1	-22.7%

Structure (SMILES)	activity, negative = cell killing
O=C(NC(=O)c1c(F)cccc1F)Nc1ccc(Cl)c(Oc2ncc(C(F)(F)F)cc2Cl)c1	-19.8%
O=C(CCl)c1ccc(Oc2ccc(C(=O)CCl)cc2)cc1	-8.36%
OC[C@@H](O)[C@H]1O[C@@H]2O[C@H](C(Cl)(Cl)Cl)O[C@@H]2[C@H]1O	-11.5%
CCNC(C)Cc1cccc(C(F)(F)F)c1 (configuration not stated)	-4.96%
CC(Cc1ccccc1)NC=O (configuration not stated)	-28.9%
CCCC(C)C1(CC)C(=O)NC(=O)NC1=O (configuration not stated)	-8.48%
CCN1C[C@]2(COC)[C@H](O)C[C@H](OC)[C@@]34[C@@H]5C[C@@]6(O)[C@H](OC(=O)c7ccccc7)[C@@H]5[C@@](OC(C)=O)([C@@H]([C@H](OC)[C@H]23)[C@@H]14)[C@@H](O)[C@@H]6OC	8.16%
CCC(=O)O[C@]1(c2ccccc2)CCN(C)C[C@H]1C	-18.2%
O=c1[nH]c(=O)n(Cl)c(=O)n1Cl	7.98%
COc1ccc(OC)c([C@@H](O)[C@H](C)N)c1	-18.1%
CCC1(c2ccccc2)C(=O)NC(=O)N(C(=O)c2ccccc2)C1=O (configuration not stated)	-23.5%
Clc1ccc(C2(Cn3cncn3)OCCO2)c(Cl)c1	-23.5%
CCCCNCC(O)c1ccc(O)cc1 (configuration not stated)	1.33%
CN(C)CCCCCCN(C)C (tested in a mixture with another compound)	-16.2%
C[C@]12CC[C@H]3[C@@H](CC[C@@]45O[C@@H]4C(O)=C(C#N)C[C@]35C)[C@@H]1CC[C@@H]2O	-5.72%

Tested on: astro (control astrocytes)
Assay: as above
Settings: viability, ATP luminescence, 48 h; series mostly up to 45.9 µM; activity, negative = cell killing: at the top concentration
Method in brief: as §1

Structure (SMILES)	activity, negative = cell killing
O=C(CS(=O)C(c1ccccc1)c1ccccc1)NO (configuration not stated)	-12.9%
C=CCN1CC[C@]23c4c5ccc(O)c4O[C@H]2[C@@H](O)C=C[C@H]3[C@H]1C5	-11.6%
N#CN	-17.1%
O=C1CCO1	-15.5%
CNc1ccc(C(=O)CC(O)CCC(C)C2OC(=O)CC(O)CC(=O)CC(O)CC(O)CC(O)CC(O)CC3(O)CC(O)C(C(=O)OC)C(CC(O[C@@H]4O[C@H](C)[C@@H](O)[C@H](N)[C@@H]4O)/C=C/C=C/C=C/C=C/C=C/C=C/C=C/C2C)O3)cc1 (some centres not stated)	-29%
CCC(=O)O[C@@](Cc1ccccc1)(c1ccccc1)[C@@H](C)CN(C)C	-8.57% [at 21.2 µM]
C[C@]12CCC(=O)C=C1C=C[C@@H]1[C@@H]2CC[C@@]2(C)[C@H]1CC[C@@]2(O)CCC(=O)O	-11.8% [at 21.2 µM]
CCCCCCCCOC(=O)c1ccccc1C(=O)OCCCCCCCC	-10.2%
N#CC1(N2CCCCC2)CCCCC1	-18.3%
CCC1(CC)C(=O)NC(=O)N(C)C1=O	-15.3%
CC(=O)O[C@H]1CC[C@H]2[C@@H]3CCC4=CC(=O)CCC4=C3C=C[C@]12C	-18.6%
C#CCN1CC(=O)N(COC(=O)C2C(C=C(C)C)C2(C)C)C1=O (configuration not stated)	-7.67%
C#CC(C)(O)CC (configuration not stated)	-13.2%
CN[C@H]1C[C@@H](N)[C@H](O)[C@@H](O[C@@H]2O[C@H](CO)[C@H](O)[C@@H]3OC4(O[C@H]23)O[C@H](C(N)CO)[C@H](O)[C@H](O)[C@H]4O)[C@@H]1O (some centres not stated)	-18.2%
NCC(O)c1cccc(O)c1 (configuration not stated)	-4.76%
CC(=O)OC1CN2CCC1CC2 (configuration not stated)	-3.98%
S=C=S	-7.63%
[2H]C([2H])([2H])[C@H](N)Cc1ccccc1	-19.4%

Structure (SMILES)	activity, negative = cell killing
O=C(NC(=O)c1c(F)cccc1F)Nc1ccc(Cl)c(Oc2ncc(C(F)(F)F)cc2Cl)c1	-28.5%
O=C(CCl)c1ccc(Oc2ccc(C(=O)CCl)cc2)cc1	-9.89%
OC[C@@H](O)[C@H]1O[C@@H]2O[C@H](C(Cl)(Cl)Cl)O[C@@H]2[C@H]1O	-15.1%
CCNC(C)Cc1cccc(C(F)(F)F)c1 (configuration not stated)	-1.28%
CC(Cc1ccccc1)NC=O (configuration not stated)	-22.2%
CCCC(C)C1(CC)C(=O)NC(=O)NC1=O (configuration not stated)	-17%
CCN1C[C@]2(COC)[C@H](O)C[C@H](OC)[C@@]34[C@@H]5C[C@@]6(O)[C@H](OC(=O)c7ccccc7)[C@@H]5[C@@](OC(C)=O)([C@@H]([C@H](OC)[C@H]23)[C@@H]14)[C@@H](O)[C@@H]6OC	-15.4%
CCC(=O)O[C@]1(c2ccccc2)CCN(C)C[C@H]1C	-17%
O=c1[nH]c(=O)n(Cl)c(=O)n1Cl	-16%
COc1ccc(OC)c([C@@H](O)[C@H](C)N)c1	-11.5%
CCC1(c2ccccc2)C(=O)NC(=O)N(C(=O)c2ccccc2)C1=O (configuration not stated)	-12%
Clc1ccc(C2(Cn3cncn3)OCCO2)c(Cl)c1	-8.21%
CCCCNCC(O)c1ccc(O)cc1 (configuration not stated)	-19.5%
Clc1ccc(C(Cn2ccnc2)OCc2csc3c(Cl)cccc23)c(Cl)c1 (configuration not stated)	-11.5% [at 21.2 µM]
CC(=O)O[C@H]1CC[C@@]2(C)C(=CC[C@@H]3[C@@H]2CC[C@]2(C)C(=O)CC[C@@H]32)C1	-15.1% [at 21.2 µM]
CN(C)CCCCCCN(C)C (tested in a mixture with another compound)	-11.8%
C[C@]12CC[C@H]3[C@@H](CC[C@@]45O[C@@H]4C(O)=C(C#N)C[C@]35C)[C@@H]1CC[C@@H]2O	-17%
